# From PubChem BioAssay (EPA / NIEHS)
# Inconclusive results are not listed. Calls of active or inactive are those of the source. Rule for the calls: active = hit-call score of the fitted dose curve at least 0.9, where 1 is the maximum; inconclusive = response in the unintended direction; inactive = score below 0.9.
# Experiments:
# [1] = target: Collagenase 3 (Homo sapiens) (UniProt P45452); test: NVS_ENZ_hMMP13: NovaScreen (NVS) Enzymatic Assay for human Matrix Metalloproteinase-13 (MMP13) (AID 2283182)
# Protocol: NVS_ENZ_hMMP13 is a biochemical, single-readout assay that uses extracted gene-proteins in a cell-free assay. Measurements were taken 1 hour after chemical dosing in a 96-well plate.NVS_ENZ_hMMP13 is one of one assay component(s) measured or calculated from the NVS_ENZ_hMMP13 assay. It is designed to make measurements of enzyme activity, a form of enzyme reporter, as detected with fluorescence intensity signals by Fluorescence technology.Data from the assay component NVS_ENZ_hMMP13 was analyzed into 1 assay endpoint. This assay endpoint, NVS_ENZ_hMMP13, was analyzed in the positive analysis fitting direction relative to DMSO as the negative control and baseline of activity. […] Furthermore, this assay endpoint can be referred to as a primary readout, because this assay has produced multiple assay endpoints where this one serves a enzymatic activity function. […]
# Binding assays used specific radioligands (tritiated, iodinated) with non-radioactive competitive displacement ligands in agonist or antagonist protocols (as indicated) and various reference compounds and inhibitors to titrate specific binding to receptors and transporters. Most enzyme assays (CYPs, kinases, phosphatases, proteases, HDACs) used recombinant protein and specific substrates (fluorescence mostly, some colorimetric and radioactive) and inhibitors, followed by a biochemical separation of substrate and product. […]
# [2] = target: human Matrix Metalloproteinase-2 (MMP2), MMP2 (gene 4313) (UniProt P08253); test: NVS_ENZ_hMMP2: NovaScreen (NVS) Enzymatic Assay for human Matrix Metalloproteinase-2 (MMP2) (AID 2283184)
# Summary of the method: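 Cell-free recombinant MMP2 activity with a fluorescent substrate, read 1 h after dosing. Primary screen in duplicate at 25 uM; actives then run in concentration series; loss of signal fitted versus DMSO.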
# [3] = target: Tyrosine-protein phosphatase non-receptor type 13 (Homo sapiens) (UniProt Q12923); test: NVS_ENZ_hPTPN13: NovaScreen (NVS) Enzymatic Assay for human Protein Tyrosine Phosphatase Non-receptor Type 13 (PTPN13) (AID 2283205)
# Summary of the method: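 Cell-free assay of recombinant human PTPN13 with a fluorescent substrate, product separated by electrophoretic mobility shift and read 0.5 h after dosing. Primary screen at 25 uM in duplicate, then concentration-response up to 50 uM. Loss of signal fitted against DMSO.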
# [4] = target: human Mitogen- and Stress-activated Protein Kinase-1 (Msk1), RPS6KA5 (gene 9252) (UniProt O75582); test: NVS_ENZ_hMsk1: NovaScreen (NVS) Enzymatic Assay for human Mitogen- and Stress-activated Protein Kinase-1 (Msk1) (AID 2283187)
# Protocol: (§1) NVS_ENZ_hMsk1 is a biochemical, single-readout assay that uses extracted gene-proteins in a cell-free assay. Measurements were taken 1 hour after chemical dosing in a 384-well plate.NVS_ENZ_hMsk1 is one of one assay component(s) measured or calculated from the NVS_ENZ_hMsk1 assay. It is designed to make measurements of enzyme activity, a form of enzyme reporter, as detected with fluorescence intensity signals by Fluorescence and electrophoretic mobility shift technology.Data from the assay component NVS_ENZ_hMsk1 was analyzed into 1 assay endpoint. This assay endpoint, NVS_ENZ_hMsk1, was analyzed in the positive analysis fitting direction relative to DMSO as the negative control and baseline of activity. Using a type of enzyme reporter, loss-of-signal activity can be used to understand changes in the enzymatic activity as they relate to the gene RPS6KA5. Furthermore, this assay endpoint can be referred to as a primary readout, because this assay has produced multiple assay endpoints where this one serves a enzymatic activity function. To generalize the intended target to other relatable targets, this assay endpoint is annotated to the kinase intended target family, where the subfamily is serine/threonine kinase. […]
# [5] = target: Tyrosine-protein phosphatase non-receptor type 12 (Homo sapiens) (UniProt Q05209); test: NVS_ENZ_hPTPN12: NovaScreen (NVS) Enzymatic Assay for human Protein Tyrosine Phosphatase Non-receptor Type 12 (PTPN12) (AID 2283204)
# Summary of the method: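 Single-concentration duplicates (25 uM) preceded singleton concentration-response up to 50 uM for chemicals passing threshold. Cell-free recombinant PTPN12 activity was read 1.33 h after dosing via fluorescence after mobility-shift separation; loss of signal versus DMSO.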
# [6] = target: human NIMA (Never In Mitosis Gene A)-Related Kinase 2 (NEK2), NEK2 (gene 4751) (UniProt P51955); test: NVS_ENZ_hNEK2: NovaScreen (NVS) Enzymatic Assay for human NIMA (Never In Mitosis Gene A)-Related Kinase 2 (NEK2) (AID 2283188)
# Summary of the method: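 Cell-free NEK2 enzyme activity after 1 h exposure, read by fluorescence with electrophoretic mobility shift separating substrate and product. Primary screen in duplicate at 25 uM; actives then run as concentration series. Loss of signal versus DMSO scored.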
# [7] = target: human p21 Activated Kinase 4 (PAK4), PAK4 (gene 10298) (UniProt O96013); test: NVS_ENZ_hPAK4: NovaScreen (NVS) Enzymatic Assay for human p21 Activated Kinase 4 (PAK4) (AID 2283189)
# Protocol: as §1, with “NVS_ENZ_hPAK4” for “NVS_ENZ_hMsk1”, “plate.NVS_ENZ_hPAK4” for “plate.NVS_ENZ_hMsk1”, “NVS_ENZ_hPAK4,” for “NVS_ENZ_hMsk1,”, “PAK4.” for “RPS6KA5.”
# [8] = target: human Phosphodiesterase 10 (PDE10), PDE10A (gene 10846) (UniProt Q9Y233); test: NVS_ENZ_hPDE10: NovaScreen (NVS) Enzymatic Assay for human Phosphodiesterase 10 (PDE10) (AID 2283195)
# Summary of the method: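 PDE10A, cell-free; 1 h incubation; fluorescence intensity + electrophoretic mobility shift separating substrate/product; DMSO = baseline; 25 uM duplicate primary, CRC up to 50 uM.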
# [9] = target: human Protein Tyrosine Phosphatase Non-receptor Type 1 (PTPN1), PTPN1 (gene 5770) (UniProt P18031); test: NVS_ENZ_hPTPN1: NovaScreen (NVS) Enzymatic Assay for human Protein Tyrosine Phosphatase Non-receptor Type 1 (PTPN1) (AID 2283201)
# Protocol: NVS_ENZ_hPTPN1 is a biochemical, single-readout assay that uses extracted gene-proteins in a cell-free assay. Measurements were taken 1.33 hours after chemical dosing in a 384-well plate.NVS_ENZ_hPTPN1 is one of one assay component(s) measured or calculated from the NVS_ENZ_hPTPN1 assay. It is designed to make measurements of enzyme activity, a form of enzyme reporter, as detected with fluorescence intensity signals by Fluorescence and electrophoretic mobility shift technology.Data from the assay component NVS_ENZ_hPTPN1 was analyzed into 1 assay endpoint. This assay endpoint, NVS_ENZ_hPTPN1, was analyzed in the positive analysis fitting direction relative to DMSO as the negative control and baseline of activity. Using a type of enzyme reporter, loss-of-signal activity can be used to understand changes in the enzymatic activity as they relate to the gene PTPN1. Furthermore, this assay endpoint can be referred to as a primary readout, because this assay has produced multiple assay endpoints where this one serves a enzymatic activity function. To generalize the intended target to other relatable targets, this assay endpoint is annotated to the phosphatase intended target family, where the subfamily is non-receptor tyrosine phosphatase. […]
# human Mitogen- and Stress-activated Protein Kinase-1 (Msk1), RPS6KA5 (gene 9252), sequence (O75582 whole entry, looked up): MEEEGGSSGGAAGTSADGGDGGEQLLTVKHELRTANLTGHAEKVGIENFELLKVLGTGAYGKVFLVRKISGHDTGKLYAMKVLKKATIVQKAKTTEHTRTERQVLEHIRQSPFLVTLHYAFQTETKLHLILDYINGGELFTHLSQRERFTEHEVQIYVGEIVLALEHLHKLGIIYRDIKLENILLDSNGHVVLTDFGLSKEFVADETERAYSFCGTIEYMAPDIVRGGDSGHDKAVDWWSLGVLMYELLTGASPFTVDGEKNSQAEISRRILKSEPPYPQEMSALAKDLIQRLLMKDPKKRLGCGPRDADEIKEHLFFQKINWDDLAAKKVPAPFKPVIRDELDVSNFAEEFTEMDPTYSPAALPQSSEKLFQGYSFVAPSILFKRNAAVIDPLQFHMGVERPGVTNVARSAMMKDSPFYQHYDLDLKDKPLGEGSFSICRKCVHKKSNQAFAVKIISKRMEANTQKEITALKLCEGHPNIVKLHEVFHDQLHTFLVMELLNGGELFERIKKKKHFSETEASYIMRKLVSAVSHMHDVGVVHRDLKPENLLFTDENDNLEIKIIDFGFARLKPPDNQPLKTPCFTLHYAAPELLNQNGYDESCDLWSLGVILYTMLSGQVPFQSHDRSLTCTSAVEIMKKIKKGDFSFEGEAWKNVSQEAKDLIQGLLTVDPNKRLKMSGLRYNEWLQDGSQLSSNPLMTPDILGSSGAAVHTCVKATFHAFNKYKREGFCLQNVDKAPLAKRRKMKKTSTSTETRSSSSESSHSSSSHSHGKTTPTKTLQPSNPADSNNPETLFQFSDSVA
# Tyrosine-protein phosphatase non-receptor type 13 (Homo sapiens), sequence (Q12923 whole entry, looked up): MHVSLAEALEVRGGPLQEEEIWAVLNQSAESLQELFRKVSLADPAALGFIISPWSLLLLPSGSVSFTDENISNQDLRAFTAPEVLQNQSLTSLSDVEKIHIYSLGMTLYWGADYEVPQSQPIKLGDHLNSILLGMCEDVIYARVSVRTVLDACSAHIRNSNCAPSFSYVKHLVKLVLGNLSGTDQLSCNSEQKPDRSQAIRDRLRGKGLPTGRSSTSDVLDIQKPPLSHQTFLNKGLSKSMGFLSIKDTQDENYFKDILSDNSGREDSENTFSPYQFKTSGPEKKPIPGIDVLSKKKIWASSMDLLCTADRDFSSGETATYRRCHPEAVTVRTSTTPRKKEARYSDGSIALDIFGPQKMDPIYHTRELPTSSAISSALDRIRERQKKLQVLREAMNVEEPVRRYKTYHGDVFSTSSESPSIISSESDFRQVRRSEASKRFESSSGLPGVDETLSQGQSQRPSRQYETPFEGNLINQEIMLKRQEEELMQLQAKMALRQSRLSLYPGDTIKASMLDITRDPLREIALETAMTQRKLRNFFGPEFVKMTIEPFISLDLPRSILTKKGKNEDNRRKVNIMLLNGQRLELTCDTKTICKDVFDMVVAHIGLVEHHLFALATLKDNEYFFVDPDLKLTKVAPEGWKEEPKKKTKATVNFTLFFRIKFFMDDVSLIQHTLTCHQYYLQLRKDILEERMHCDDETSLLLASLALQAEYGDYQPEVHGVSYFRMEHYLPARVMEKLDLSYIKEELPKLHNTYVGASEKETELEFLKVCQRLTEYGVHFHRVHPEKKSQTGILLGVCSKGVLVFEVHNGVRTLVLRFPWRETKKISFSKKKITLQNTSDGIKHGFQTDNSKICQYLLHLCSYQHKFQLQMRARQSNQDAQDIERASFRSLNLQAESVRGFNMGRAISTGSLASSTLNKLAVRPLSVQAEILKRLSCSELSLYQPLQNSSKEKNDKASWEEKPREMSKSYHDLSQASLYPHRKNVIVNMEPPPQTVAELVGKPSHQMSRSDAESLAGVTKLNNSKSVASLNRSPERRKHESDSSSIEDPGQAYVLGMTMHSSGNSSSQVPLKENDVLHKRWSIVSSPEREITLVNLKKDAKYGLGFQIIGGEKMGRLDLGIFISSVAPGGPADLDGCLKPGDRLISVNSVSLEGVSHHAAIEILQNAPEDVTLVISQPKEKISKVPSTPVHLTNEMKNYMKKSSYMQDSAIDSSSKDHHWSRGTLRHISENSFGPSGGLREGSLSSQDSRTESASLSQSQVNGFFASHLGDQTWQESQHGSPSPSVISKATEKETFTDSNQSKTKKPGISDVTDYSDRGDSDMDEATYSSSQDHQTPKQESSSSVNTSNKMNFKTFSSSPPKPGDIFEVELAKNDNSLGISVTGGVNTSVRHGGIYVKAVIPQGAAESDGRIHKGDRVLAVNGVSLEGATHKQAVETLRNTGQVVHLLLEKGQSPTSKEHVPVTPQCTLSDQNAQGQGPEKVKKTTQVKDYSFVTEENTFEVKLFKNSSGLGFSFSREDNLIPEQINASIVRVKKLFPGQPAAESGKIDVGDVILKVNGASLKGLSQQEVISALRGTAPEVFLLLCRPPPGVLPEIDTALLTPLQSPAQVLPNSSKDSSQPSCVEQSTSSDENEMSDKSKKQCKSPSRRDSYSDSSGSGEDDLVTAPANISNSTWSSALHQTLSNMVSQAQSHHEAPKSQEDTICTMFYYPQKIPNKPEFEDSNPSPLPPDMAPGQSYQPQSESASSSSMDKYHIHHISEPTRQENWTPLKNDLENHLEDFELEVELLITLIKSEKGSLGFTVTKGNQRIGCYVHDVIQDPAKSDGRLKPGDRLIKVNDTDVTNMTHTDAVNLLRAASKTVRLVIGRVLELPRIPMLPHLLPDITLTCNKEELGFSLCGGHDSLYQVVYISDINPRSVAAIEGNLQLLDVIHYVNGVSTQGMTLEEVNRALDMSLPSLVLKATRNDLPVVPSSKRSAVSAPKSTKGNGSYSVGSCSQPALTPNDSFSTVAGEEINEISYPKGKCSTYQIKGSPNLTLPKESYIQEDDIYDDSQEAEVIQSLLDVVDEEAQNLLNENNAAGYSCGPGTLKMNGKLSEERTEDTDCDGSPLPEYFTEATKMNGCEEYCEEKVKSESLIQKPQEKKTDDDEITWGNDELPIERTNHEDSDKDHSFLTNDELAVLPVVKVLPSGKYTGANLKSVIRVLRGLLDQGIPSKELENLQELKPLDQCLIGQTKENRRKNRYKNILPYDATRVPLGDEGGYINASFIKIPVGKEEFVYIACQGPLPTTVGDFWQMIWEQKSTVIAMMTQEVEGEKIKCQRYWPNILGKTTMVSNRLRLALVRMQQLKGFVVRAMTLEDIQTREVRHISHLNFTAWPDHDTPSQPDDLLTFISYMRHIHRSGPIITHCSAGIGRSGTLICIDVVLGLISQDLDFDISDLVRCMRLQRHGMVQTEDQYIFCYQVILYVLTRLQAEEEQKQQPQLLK
# human Phosphodiesterase 10 (PDE10), PDE10A (gene 10846), sequence (Q9Y233 whole entry, looked up): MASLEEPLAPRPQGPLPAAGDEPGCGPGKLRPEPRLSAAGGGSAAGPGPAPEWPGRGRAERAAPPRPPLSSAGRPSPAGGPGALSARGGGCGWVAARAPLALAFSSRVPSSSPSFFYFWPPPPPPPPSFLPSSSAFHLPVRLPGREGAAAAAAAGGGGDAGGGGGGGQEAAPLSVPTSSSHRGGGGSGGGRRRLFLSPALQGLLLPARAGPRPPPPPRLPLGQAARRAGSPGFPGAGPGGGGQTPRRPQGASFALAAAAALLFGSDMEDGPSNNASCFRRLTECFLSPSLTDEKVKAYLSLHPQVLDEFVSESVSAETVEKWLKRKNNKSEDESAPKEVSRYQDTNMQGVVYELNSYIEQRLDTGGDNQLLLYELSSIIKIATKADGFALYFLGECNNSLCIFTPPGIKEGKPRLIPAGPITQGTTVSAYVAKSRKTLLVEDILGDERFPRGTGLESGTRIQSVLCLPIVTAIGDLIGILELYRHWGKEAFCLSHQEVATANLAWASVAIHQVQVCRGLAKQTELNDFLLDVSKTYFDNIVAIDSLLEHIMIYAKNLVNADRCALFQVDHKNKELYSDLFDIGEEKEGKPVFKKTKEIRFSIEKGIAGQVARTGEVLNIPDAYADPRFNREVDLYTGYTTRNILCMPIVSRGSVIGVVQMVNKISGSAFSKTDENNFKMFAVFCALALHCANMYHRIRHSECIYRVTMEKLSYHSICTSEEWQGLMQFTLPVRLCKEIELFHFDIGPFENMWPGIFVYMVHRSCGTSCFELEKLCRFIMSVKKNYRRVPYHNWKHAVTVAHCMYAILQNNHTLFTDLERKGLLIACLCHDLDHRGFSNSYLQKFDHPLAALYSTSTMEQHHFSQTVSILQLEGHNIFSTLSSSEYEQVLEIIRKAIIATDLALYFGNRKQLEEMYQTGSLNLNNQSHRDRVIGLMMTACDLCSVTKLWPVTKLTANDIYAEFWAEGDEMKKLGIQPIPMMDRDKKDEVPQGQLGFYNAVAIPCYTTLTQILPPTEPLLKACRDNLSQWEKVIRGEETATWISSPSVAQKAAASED
# human Matrix Metalloproteinase-2 (MMP2), MMP2 (gene 4313), sequence (P08253 whole entry, looked up): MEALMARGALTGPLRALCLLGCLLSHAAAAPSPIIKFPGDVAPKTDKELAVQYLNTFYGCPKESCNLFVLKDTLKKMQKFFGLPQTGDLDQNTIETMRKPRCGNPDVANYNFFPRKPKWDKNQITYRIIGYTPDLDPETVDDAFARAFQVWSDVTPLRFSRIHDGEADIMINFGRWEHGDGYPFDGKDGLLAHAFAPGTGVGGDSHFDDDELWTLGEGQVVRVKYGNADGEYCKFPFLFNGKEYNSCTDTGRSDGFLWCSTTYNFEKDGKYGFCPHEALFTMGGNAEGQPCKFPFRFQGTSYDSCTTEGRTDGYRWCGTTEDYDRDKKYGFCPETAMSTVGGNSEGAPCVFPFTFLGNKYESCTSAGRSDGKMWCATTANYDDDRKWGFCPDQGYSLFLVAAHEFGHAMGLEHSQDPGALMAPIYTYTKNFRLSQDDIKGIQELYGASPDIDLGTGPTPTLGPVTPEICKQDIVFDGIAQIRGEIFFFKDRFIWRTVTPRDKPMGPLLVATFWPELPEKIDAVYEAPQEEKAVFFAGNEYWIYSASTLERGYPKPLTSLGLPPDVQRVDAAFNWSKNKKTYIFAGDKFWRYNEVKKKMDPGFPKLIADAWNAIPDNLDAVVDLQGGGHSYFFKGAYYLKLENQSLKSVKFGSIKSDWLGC
smiles,measurement,setting,value
CO/C=C(/C(=O)OC)c1ccccc1Oc1cc(Oc2ccccc2C#N)ncn1,outcome,[1],inactive
same,outcome,[2],inactive
same,AC50,[3],113 nM (active)
CCNc1nc(Cl)nc(NCC)n1,outcome,[2],inactive
CNC(=S)S,outcome,[4],inactive
same,outcome,[5],inactive
CCCN(CCC)c1c([N+](=O)[O-])cc(S(N)(=O)=O)cc1[N+](=O)[O-],outcome,[4],inactive
same,outcome,[6],inactive
same,outcome,[7],inactive
same,outcome,[8],inactive
same,outcome,[9],inactive
same,outcome,[3],inactive
COc1cnc(OC)n2nc(NS(=O)(=O)c3c(OCC(F)F)cccc3C(F)(F)F)nc12,outcome,[8],inactive
COP(=S)(OC)Oc1nc(Cl)c(Cl)cc1Cl,outcome,[9],inactive
